Measured values: PubChem BioAssay (EPA / NIEHS)
Activity calls are given as the source filed them. The calls were made as follows: active = hit-call score of the fitted dose curve at least 0.9, where 1 is the maximum; inactive = score below 0.9.

What was measured:
[1] = read-out: Human Leukocyte Antigen - DR isotype (HLADR), HLA-DRA (gene 3122); test: BSK_BE3C_HLADR: BioMAP Diversity Plus: BE3C Assay for Human Leukocyte Antigen - DR isotype (HLADR) Biomarker Activity (AID 2283032); settings: primary human bronchial epithelial cells; actives raise or lower the signal
Summary of the method: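 ELISA read-out of HLA-DR on human lung bronchial epithelial primary cells, measured 24 h post-dosing. Both increases and decreases were scored relative to DMSO vehicle.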

[2] = read-out: Vascular cell adhesion molecule 1 (VCAM1), VCAM1 (gene 7412); test: BSK_4H_VCAM1: BioMAP Diversity Plus: 4H Assay for Vascular cell adhesion molecule 1 (VCAM1) Biomarker Activity (AID 2283033); settings: primary human endothelial cells (HUVEC); actives raise or lower the signal
Summary of the method: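 ELISA read-out of VCAM-1 on human umbilical vein endothelium 24 hours after chemical dosing; gain or loss of signal was fitted relative to DMSO, with sulforhodamine B staining of parallel cultures flagging overt cytotoxicity.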

[3] = read-out: Interferon-gamma inducible Protein 10 (IP10), CXCL10 (gene 3627); test: BSK_BE3C_IP10: BioMAP Diversity Plus: BE3C Assay for Interferon-gamma inducible Protein 10 (IP10) Biomarker Activity (AID 2283034); settings: primary human bronchial epithelial cells; actives raise or lower the signal
Summary of the method: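 Chemical is dosed onto human lung bronchial epithelial primary cells, cultures are incubated 24 h, and IP-10 is then quantified by ELISA. Gain or loss of signal is fitted in both directions relative to DMSO.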

[4] = read-out: Monokine induced gamma interferon (MIG), CXCL9 (gene 4283); test: BSK_BE3C_MIG: BioMAP Diversity Plus: BE3C Assay for Monokine induced gamma interferon (MIG) Biomarker Activity (AID 2283035); settings: primary human bronchial epithelial cells; actives raise or lower the signal
Summary of the method: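 Primary human bronchial epithelial cells treated for 24 h; MIG levels measured by ELISA, fitted bidirectionally versus DMSO. Parallel SRB total-protein staining assessed cytotoxicity.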

[5] = read-out: Transforming growth factor beta 1 (TGFb1), TGFB1 (gene 7040); test: BSK_BE3C_TGFb1: BioMAP Diversity Plus: BE3C Assay for Transforming growth factor beta 1 (TGFb1) Biomarker Activity (AID 2283036); settings: primary human bronchial epithelial cells; actives raise or lower the signal
Summary of the method: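 Primary human lung bronchial epithelial cells; compound exposure 24 h; TGF-b1 by ELISA; bidirectional fit, DMSO baseline. Parallel SRB total-protein staining for cytotoxicity.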

[6] = read-out: Plasminogen activator inhibitor-1 (PAI1), SERPINE1 (gene 5054); test: BSK_BE3C_PAI1: BioMAP Diversity Plus: BE3C Assay for Plasminogen activator inhibitor-1 (PAI1) Biomarker Activity (AID 2283037); settings: primary human bronchial epithelial cells; actives raise or lower the signal
Summary of the method: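 Primary human lung bronchial epithelial cells; chemical dosing; 24 h; PAI-1 measured by ELISA; bidirectional fit referenced to DMSO as negative control.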

[7] = read-out: urokinase plasminogen activator (uPA), PLAU (gene 5328); test: BSK_BE3C_uPA: BioMAP Diversity Plus: BE3C Assay for urokinase plasminogen activator (uPA) Biomarker Activity (AID 2283038); settings: primary human bronchial epithelial cells; actives raise or lower the signal
Summary of the method: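 Bronchial epithelial cells (human, primary); chemical 24 h; uPA by ELISA; bidirectional fit vs DMSO. SRB (0.1%, after 10% TCA fixation, 560 nm) in parallel cultures for cytotoxicity.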

[8] = read-out: Urokinase-type plasminogen activator receptor (uPAR), PLAUR (gene 5329); test: BSK_BE3C_uPAR: BioMAP Diversity Plus: BE3C Assay for Urokinase-type plasminogen activator receptor (uPAR) Biomarker Activity (AID 2283039); settings: primary human bronchial epithelial cells; actives raise or lower the signal
Summary of the method: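 Human bronchial epithelial primary cells; chemical exposure 24 h; uPAR by ELISA; bidirectional fit vs DMSO control.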

[9] = read-out: Interleukin-6 (IL6), IL6 (gene 3569); test: BSK_CASM3C_IL6: BioMAP Diversity Plus: CASM3C Assay for Interleukin-6 (IL6) Biomarker Activity for (AID 2283040); settings: primary human coronary artery smooth muscle cells; actives raise or lower the signal
[10] = read-out: Tissue plasminogen activator (tPA), PLAT (gene 5327); test: BSK_BE3C_tPA: BioMAP Diversity Plus: BE3C Assay for Tissue plasminogen activator (tPA) Biomarker Activity (AID 2283041); settings: primary human bronchial epithelial cells; actives raise or lower the signal
Summary of the method: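 Primary human lung bronchial epithelial cultures receive test chemical; after 24 h, tPA is quantified by ELISA, and gain or loss of signal is fitted bidirectionally relative to DMSO baseline.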

[11] = read-out: Interleukin-8 (IL8), CXCL8 (gene 3576); test: BSK_CASM3C_IL8: BioMAP Diversity Plus: CASM3C Assay for Interleukin-8 (IL8) Biomarker Activity (AID 2283042); settings: primary human coronary artery smooth muscle cells; actives raise or lower the signal;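 also: IL-8 protein level quantified by ELISA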
[12] = read-out: Human Leukocyte Antigen - DR isotype (HLADR), HLA-DRA (gene 3122); test: BSK_CASM3C_HLADR: BioMAP Diversity Plus: CASM3C Assay for Human Leukocyte Antigen - DR isotype (HLADR) Biomarker Activity (AID 2283043); settings: primary human coronary artery smooth muscle cells; actives raise or lower the signal;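 also: cell-surface HLA-DR protein level quantified by ELISA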
[13] = read-out: Macrophage colony-stimulating factor (MCSF), CSF1 (gene 1435); test: BSK_CASM3C_MCSF: BioMAP Diversity Plus: CASM3C Assay for Macrophage colony-stimulating factor (MCSF) Biomarker Activity (AID 2283044); settings: primary human coronary artery smooth muscle cells; actives raise or lower the signal;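 also: M-CSF protein amount quantified by ELISA after 24 h exposure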
[14] = read-out: Low-density lipoprotein receptor (LDLR), LDLR (gene 3949); test: BSK_CASM3C_LDLR: BioMAP Diversity Plus: CASM3C Assay for Low-density lipoprotein receptor (LDLR) Biomarker Activity (AID 2283045); settings: primary human coronary artery smooth muscle cells; actives raise or lower the signal;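 also: LDLR protein level on the cell surface quantified by ELISA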
[15] = read-out: Monocyte Chemoattractant Protein-1 (MCP1), CCL2 (gene 6347); test: BSK_CASM3C_MCP1: BioMAP Diversity Plus: CASM3C Assay for Monocyte Chemoattractant Protein-1 (MCP1) Biomarker Activity (AID 2283046); settings: primary human coronary artery smooth muscle cells; actives raise or lower the signal;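 also: MCP-1 level quantified by ELISA 24 h after dosing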
[16] = BSK_CASM3C_Proliferation: Cell Proliferation Assessment in the BioMAP Diversity Plus: CASM3C Assay (AID 2283047); settings: primary human coronary artery smooth muscle cells;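 also: sulforhodamine B total protein stain as relative cell number at 560 nm; sub-confluent cells exposed 48 h before staining; fitted both ways against DMSO so gain or loss of cell number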
[17] = read-out: Monokine induced gamma interferon (MIG), CXCL9 (gene 4283); test: BSK_CASM3C_MIG: BioMAP Diversity Plus: CASM3C Assay for Monokine induced gamma interferon (MIG) Biomarker Activity (AID 2283048); settings: primary human coronary artery smooth muscle cells; actives raise or lower the signal
[18] = read-out: serum amyloid A (SAA), SAA1 (gene 6288); test: BSK_CASM3C_SAA: BioMAP Diversity Plus: CASM3C Assay for serum amyloid A (SAA) Biomarker Activity (AID 2283049); settings: primary human coronary artery smooth muscle cells; actives raise or lower the signal;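 also: SAA protein level quantified by ELISA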
[19] = read-out: Vascular endothelial growth factor receptor 2 (Homo sapiens) (UniProt P35968); test: BSK_4H_VEGFRII: BioMAP Diversity Plus: 4H Assay for Vascular endothelial growth factor receptor 2 (VEGFR2) Biomarker Activity (AID 2283031); settings: primary human endothelial cells (HUVEC); actives raise or lower the signal;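 as to AC50: cell-surface VEGFR2 protein level quantified by ELISA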
Summary of the method: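 ELISA read-out of VEGFRII in primary human umbilical vein endothelium, taken 24 h after chemical treatment. Responses are expressed relative to DMSO, with bidirectional fitting.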

Measured: AC50

CCOc1nc(C(Cl)(Cl)Cl)ns1
inactive: [1] | [2] | [3] | [4] | [5] | [6] | [7] | [8] | [9] | [10] | [11] | [12] | [13] | [14] | [15] | [16] | [17] | [18]

CC1(C)CCC(=Cc2ccc(Cl)cc2)C1(O)Cn1cncn1 (stereo not drawn)
inactive: [19] | [1] | [2] | [3] | [4] | [5] | [6] | [7] | [8] | [9] | [10] | [11] | [12] | [13] | [14] | [15] | [16] | [17] | [18]

O=c1n(Cl)c(=O)n(Cl)c(=O)n1Cl
inactive: [19] | [1] | [2] | [3] | [4] | [5] | [6] | [7] | [8] | [9] | [10] | [11] | [12] | [13] | [14] | [15] | [16] | [17] | [18]

CCOc1cc(C(C)(C)C)ccc1C1COC(c2c(F)cccc2F)=N1 (stereo not drawn)
active: [19] 22.8 µM | [1] 14.3 µM | [2] 37.4 µM | [3] 16.3 µM | [6] 19 µM | [7] 20 µM | [8] 6.6 µM | [10] 22.1 µM | [15] 32.5 µM | [16] 33 µM
inactive: [4] | [5] | [9] | [11] | [12] | [13] | [14] | [17] | [18]

COC(=O)NS(=O)(=O)c1ccc(N)cc1
inactive: [19] | [1] | [2] | [3] | [4] | [5] | [6] | [7] | [8] | [9] | [10] | [11] | [12] | [13] | [14] | [15] | [16] | [17] | [18]

CS(=O)(=O)c1cc(C(F)(F)F)ccc1C(=O)c1cnoc1C1CC1
inactive: [19] | [1] | [2] | [4] | [5] | [6] | [7] | [8] | [9] | [10] | [11] | [12] | [13] | [14] | [15] | [16] | [17] | [18]
active: [3] 4.13 µM

CCNP(=S)(OC)O/C(C)=C/C(=O)OC(C)C (stereo not drawn)
inactive: [19] | [1] | [2] | [3] | [4] | [5] | [6] | [7] | [8] | [9] | [10] | [11] | [12] | [13] | [14] | [15] | [16] | [17] | [18]

CSC(=O)c1c(C(F)F)nc(C(F)(F)F)c(C(=O)SC)c1CC(C)C
inactive: [19] | [1] | [2] | [3] | [4] | [5] | [6] | [7] | [8] | [10] | [11] | [12] | [13] | [14] | [15] | [16] | [17] | [18]
active: [9] 3.97 µM

COc1cc(Cl)c(OC)cc1Cl
inactive: [19] | [1] | [2] | [3] | [4] | [5] | [6] | [7] | [8] | [9] | [10] | [11] | [12] | [13] | [14] | [15] | [16] | [17] | [18]

CC(C)N1C(=O)c2ccccc2NS1(=O)=O
inactive: [19] | [1] | [2] | [3] | [4] | [6] | [7] | [8] | [9] | [10] | [11] | [12] | [13] | [14] | [16] | [17] | [18]

CCCC(=NOCC)C1=C(O)CC(CC(C)SCC)CC1=O (stereo not drawn)
inactive: [19] | [1] | [2] | [3] | [4] | [5] | [6] | [7] | [8] | [9] | [10] | [11] | [12] | [13] | [14] | [15] | [16] | [17] | [18]

CCNC(=O)NC(=O)C(C#N)=NOC
inactive: [1] | [2] | [3] | [4] | [5] | [6] | [7] | [8] | [10] | [11] | [12] | [13] | [14] | [16] | [17] | [18]
active: [9] 6.13 µM | [15] 1.98 µM

Clc1nc(Cl)nc(Nc2ccccc2Cl)n1
active: [8] 0.293 µM
inactive: [19] | [1] | [2] | [3] | [4] | [5] | [6] | [7] | [9] | [10] | [11] | [12] | [13] | [14] | [15] | [16] | [17] | [18]

CN=C=S
inactive: [19] | [1] | [2] | [3] | [4] | [5] | [6] | [7] | [8] | [9] | [10] | [11] | [12] | [13] | [14] | [15] | [16] | [17] | [18]

CC(C)NC(=O)N1CC(=O)N(c2cc(Cl)cc(Cl)c2)C1=O
inactive: [19] | [1] | [2] | [3] | [4] | [5] | [6] | [7] | [8] | [9] | [10] | [11] | [12] | [13] | [14] | [15] | [16] | [17] | [18]

Cc1ccc(N=CN(C)C=Nc2ccc(C)cc2C)c(C)c1
active: [19] 26 µM | [1] 26.7 µM | [2] 29.5 µM | [3] 30.5 µM | [4] 33.3 µM | [5] 34.1 µM | [6] 30.7 µM | [7] 35.4 µM | [9] 30.9 µM | [13] 29.6 µM | [16] 30.4 µM | [18] 28.7 µM
inactive: [8] | [10] | [11] | [12] | [14] | [15] | [17]

Clc1cccc(C(Cl)(Cl)Cl)n1
inactive: [19] | [1] | [2] | [3] | [4] | [5] | [6] | [7] | [8] | [9] | [10] | [11] | [12] | [13] | [14] | [15] | [16] | [17] | [18]

CCOP(=O)(OCC)Oc1nc(Cl)c(Cl)cc1Cl
inactive: [19] | [1] | [4] | [5] | [6] | [7] | [9] | [10] | [11] | [12] | [13] | [14] | [15] | [16] | [17] | [18]
active: [2] 26.7 µM | [3] 23.9 µM | [8] 9.84 µM
